PubChem BioAssay AID652054 (National Center for Advancing Translational Sciences (NCATS), 2013)
Among all 360,000 compounds or so, about 9,100 (2.5%) were called active. Another 4% or so got no clear call; they are omitted. What follows is part of a selection rich in actives, with near analogues and random picks from the rest. Values without a mark were called inactive. Rule as the data show it: active = max response below about -50%; inconclusive = no clear call, values can overlap the other calls; inactive = above that.
% is scaled to controls: 0 for no effect and ±100 for the full control effect.

Each compound was assayed against D(3) dopamine receptor (Homo sapiens) (UniProt P35462) (assay: qHTS of D3 Dopamine Receptor Antagonist: qHTS). Conditions: D3R cells, DiscoveRx beta-arrestin luminescence, antagonist mode; stronger effect = lower value.
D(3) dopamine receptor (Homo sapiens), sequence (P35462 whole entry, looked up): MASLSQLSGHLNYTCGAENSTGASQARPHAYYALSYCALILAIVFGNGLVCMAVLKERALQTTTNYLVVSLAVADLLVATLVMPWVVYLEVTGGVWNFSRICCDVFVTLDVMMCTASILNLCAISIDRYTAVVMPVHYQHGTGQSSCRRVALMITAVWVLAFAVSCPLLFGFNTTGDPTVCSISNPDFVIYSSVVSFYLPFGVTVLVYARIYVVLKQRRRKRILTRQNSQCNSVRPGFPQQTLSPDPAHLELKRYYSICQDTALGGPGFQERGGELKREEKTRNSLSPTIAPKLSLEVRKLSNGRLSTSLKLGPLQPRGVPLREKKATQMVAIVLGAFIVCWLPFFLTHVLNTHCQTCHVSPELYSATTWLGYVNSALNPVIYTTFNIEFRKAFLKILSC
Method in brief: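 Cells expressing the human receptor were seeded at 1500 cells/well, incubated overnight at 37 degrees C in 5% CO2, then exposed to library compounds with dopamine controls for 90 minutes at 37 degrees C before luminescent detection.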
With `COc1cc(C)c(S(=O)(=O)N2CCOCC2)c(C)c1C` the max response, negative = inhibition was 0.216%.
`COc1ccc(N2CCN(C(=O)c3cccs3)CC2)cc1` was tested, and the max response, negative = inhibition was -4.36%.
For `CSc1ccc(CN2CCC2(C)C(=O)NCc2ccccc2Br)cc1` (centres undefined), the max response, negative = inhibition was 33.4%.
Work on `CCCCCCCCN1C(=O)[C@H](CC(=O)NCC23CC4CC(CC(C4)C2)C3)C[C@@]2(C(=O)OC)CCCCC=C12` yielded a max response, negative = inhibition of 9.16%.
With `C/C(=N\NS(=O)(=O)c1cccc([N+](=O)[O-])c1)c1cc2ccccc2o1` the max response, negative = inhibition was -65.1% (active).
For `c1ccc(-c2cnc(CN3CCN(c4ccccc4)CC3)o2)cc1`, the max response, negative = inhibition was -58.1% (active).
In the case of `CCc1cccc(OC2OC(CO)C(O)C(O)C2NC(C)=O)c1` (centres undefined), the max response, negative = inhibition is reported as -21.8%.
In the case of `O=C(NCc1ccc2c(c1)OCO2)c1sccc1Br`, the max response, negative = inhibition is reported as 10.4%.
`CC(=O)C[C@@H]1OC[C@H](CO)N1S(=O)(=O)c1ccc(C)cc1` was tested, and the max response, negative = inhibition was 6.66%.
`CCN(CC)CCCNC(=O)c1cc(-c2cccc(Cl)c2)on1` showed a max response, negative = inhibition of -19.8%.
In the case of `Cc1ccc(C(=O)N[C@H](C(=O)N2CCN(c3ncccn3)CC2)C(C)C)cc1`, the max response, negative = inhibition is reported as 0%.
Work on `Cc1ccc(-c2ccc(C3=CC(=O)CC(C)(C)C3=O)cc2)cc1` yielded a max response, negative = inhibition of 4.58%.
For `CCOC(=O)N1CCN(C(=O)C2CCN(Cc3ccc(OC)cc3OC)CC2)CC1`, the max response, negative = inhibition was 0.368%.
In the case of `O=C(Nc1cccc(Cl)c1)c1cc([N+](=O)[O-])ccc1N1CCN(CCO)CC1`, the max response, negative = inhibition is reported as -13.4%.
With `O=C(CSc1c2c(nc3ccc(Cl)cc13)CCCC2)NCc1ccco1` the max response, negative = inhibition was -79.5% (active).
Work on `CCOc1ccc(C2/C(=C(/O)c3ccc4c(c3)CC(C)O4)C(=O)C(=O)N2CCCn2ccnc2)cc1` (centres undefined) yielded a max response, negative = inhibition of -12.2%.
`COc1cc(Cn2c3ccc(NC(=O)CC(C)c4ccccc4)cc3c(=O)n2C)ccc1F` (centres undefined) was tested, and the max response, negative = inhibition was 0%.
`CCC(=O)c1ccc(OCC(=O)N(CC)CC2COc3ccccc3O2)cc1` (centres undefined) gave a max response, negative = inhibition of 10.7%.
`Nc1nc2c(ncn2[C@@H]2O[C@H](CNCc3ccc(OCCCN4CCOCC4)cc3)[C@@H](O)[C@H]2O)c(=O)[nH]1` gave a max response, negative = inhibition of -3.82%.
Compound `COc1ccc(CN2C(=O)C(CC(=O)NCCCCc3ccccc3)CC(C(=O)N3CCOCC3)=C2C)cc1` (centres undefined) has a max response, negative = inhibition of 17.9%.
Compound `CCOc1ccccc1NC(=O)NC1CCCCCCC1` has a max response, negative = inhibition of 0.28%.
`COc1ccc(C(CNC(=O)c2cccc(S(=O)(=O)Nc3ccccc3Cl)c2)N2CCOCC2)cc1` (centres undefined) was tested, and the max response, negative = inhibition was 22.5%.
Compound `COC(=O)c1ccc2nc(-c3ccc(OC)c(OC)c3)c(Cc3ccccc3)n2c1` has a max response, negative = inhibition of 1.12%.
In the case of `CCOC(=O)C1CCCCN1Cc1ccc(OC)c(OC)c1OC` (centres undefined), the max response, negative = inhibition is reported as -50.5% (active).
With `COc1ccc(C(=O)NCCNc2ccc([N+](=O)[O-])cn2)cc1` the max response, negative = inhibition was -27.5%.
`Cc1csc(=O)n1CCC(=O)OCC(=O)Nc1ccc(N2CCOCC2)cc1` showed a max response, negative = inhibition of -0.664%.
`Cc1cc(N/N=C\c2ccc(Br)cc2)nc(-n2nc(C)cc2C)n1` was tested, and the max response, negative = inhibition was -54.3% (active).
In the case of `COC(=O)c1cc(OC)ccc1-c1ccc(OC)cc1`, the max response, negative = inhibition is reported as -8.91%.
In the case of `COc1cccc(CN(C)CC(O)COC(c2ccccc2)c2ccccc2C)c1` (centres undefined), the max response, negative = inhibition is reported as -10.2%.
For `Cc1ccc(-c2ccc(/C=C(\C#N)C(N)=S)o2)c([N+](=O)[O-])c1`, the max response, negative = inhibition was -5.05%.
`OCCNc1nc(Nc2ccc(Cl)c(Cl)c2)nc2ccccc12` gave a max response, negative = inhibition of -28.2%.
For `COc1ccc(COC[C@H](CC(C)C)N2CCN(C(=O)c3cccc(C(F)(F)F)c3)CCC2=O)cc1`, the max response, negative = inhibition was 0%.
In the case of `Cc1ccc(NC(=O)CSc2sc3c(O)cc(=O)[nH]c3c2C#N)cc1C`, the max response, negative = inhibition is reported as 12.7%.
With `CCOc1ccc(NS(=O)(=O)c2ccc(C(=O)NC3CCN(Cc4ccccc4)CC3)cc2)cc1` the max response, negative = inhibition was -68.8% (active).
Compound `CCN(CC)CCCN=Cc1c(O)n(-c2ccc(C)cc2)c(=O)c2ccccc12` has a max response, negative = inhibition of 9.43%.
For `O=c1ccc2c(-c3ccccc3S(=O)(=O)O)c3ccc(O)c(O)c3oc-2c1O`, the max response, negative = inhibition was -93.3% (active).
In the case of `COC(=O)c1ccc(-n2cnc3ccccc32)nc1`, the max response, negative = inhibition is reported as 3.06%.
Work on `COc1ccccc1Cc1c(-c2ccc(Cl)cc2)nc2c3ccccc3ccn12` yielded a max response, negative = inhibition of 7.3%.
`CN(C)C(=O)c1cccc(-c2cnc3c(NC=O)cc(-c4ccc(F)cc4)cn23)c1` was tested, and the max response, negative = inhibition was 95.3%.
Compound `CCOc1ccc(NC(=O)N2CCN(CC)CC2)cc1` has a max response, negative = inhibition of 6.64%.
With `CC1(C)Cc2ccccc2-c2[nH]c(=S)[nH]c(=O)c21` the max response, negative = inhibition was -54.5% (active).
`CCSC1=C(C#N)C(=O)n2c1cc1c2CCCC1` was tested, and the max response, negative = inhibition was -65.6% (active).
`CCCNC(=O)C1(C)CCN(C(=O)c2cc(F)ccc2C)C1` (centres undefined) gave a max response, negative = inhibition of -11.8%.
With `O=C(CN1C(=O)NC2(CCc3ccccc32)C1=O)NC1CCCCC1` (centres undefined) the max response, negative = inhibition was -24.4%.
With `CC(C)C[C@H]1CN([C@@H](Cc2ccccc2)CN2CCC[C@@H]2CN2C(=O)C(=O)NC[C@@H]2Cc2ccc(O)cc2)C(=O)C(=O)N1CCc1ccccc1` the max response, negative = inhibition was 7.71%.
`O=C1NC(Cc2ccccc2)c2nc3ccc(Br)cc3c(=O)n2-c2cc3ccccc3cc21` (centres undefined) gave a max response, negative = inhibition of -0.847%.
For `COc1cc(F)ccc1-c1cc(C(=O)NCC2CCCCC2)[nH]n1`, the max response, negative = inhibition was -75.3% (active).
`COc1cc(NC(=O)c2cc(-c3ccc(F)cc3OC(C)C)n[nH]2)cc(OC)c1OC` was tested, and the max response, negative = inhibition was 6.57%.
Work on `COc1ccccc1CNC(=O)c1cc(-c2cc(F)ccc2OC)n[nH]1` yielded a max response, negative = inhibition of 18.6%.
Work on `CC(=O)c1ccc(Nc2nc(C(N)c3ccccc3)cs2)cc1` (centres undefined) yielded a max response, negative = inhibition of 2.63%.
`C[C@@H]1CN([C@@H](C)CO)S(=O)(=O)c2ccc(-c3ccc(C(=O)N(C)C)cc3)cc2O[C@@H]1CN(C)Cc1ccccc1C(=O)O` gave a max response, negative = inhibition of 16.1%.
With `COc1ccc(CN2CCC(c3nc4ccc(Cl)cc4[nH]3)CC2)cc1` the max response, negative = inhibition was -101% (active).
Work on `COc1ccc(F)c(-c2nc(CN3CCC(c4ccccc4)CC3)c(C)o2)c1` yielded a max response, negative = inhibition of -19.4%.
In the case of `COc1ccc(Cn2nnc3c(=O)[nH]c(C4CCN(C(=O)c5ccccc5Cl)CC4)nc32)cc1`, the max response, negative = inhibition is reported as -22.4%.
